Experimental data: PubChem BioAssay (NCI)
The panel holds about 83,000 compounds, 20% with a hit somewhere; the sample as a whole holds those more often.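 The endpoint reported here, percent growth, reads 100 for growth as untreated, 0 for no net growth and -100 for all cells dead.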 Active and inactive are the calls of the source. The calls were made as follows: active = growth percent below 10; inactive = the rest.

How the values were obtained:
Experiment in all cases: NCI-60 one-dose screen, 48 h (100 = growth as untreated, 0 = no growth, -100 = all killed)
Conditions in all cases: 10 µM
RPMI-8226 leukemia = system: RPMI-8226 leukemia
OVCAR-8 ovarian = system: OVCAR-8 ovarian
OVCAR-5 ovarian = system: OVCAR-5 ovarian
OVCAR-4 ovarian = system: OVCAR-4 ovarian
SK-OV-3 ovarian = system: SK-OV-3 ovarian
IGROV1 ovarian = system: IGROV1 ovarian
OVCAR-3 ovarian = system: OVCAR-3 ovarian
HS 578T breast = system: HS 578T breast
NCI/ADR-RES ovarian = system: NCI/ADR-RES ovarian
T-47D breast = system: T-47D breast
BT-549 breast = system: BT-549 breast
MDA-MB-435 melanoma = system: MDA-MB-435 melanoma
SW-620 colon = system: SW-620 colon
MCF7 breast = system: MCF7 breast
HCT-116 colon = system: HCT-116 colon
HCC-2998 colon = system: HCC-2998 colon
KM12 colon = system: KM12 colon

Measured: growth

O=C(Nc1ccc(Cl)cc1)N1NC(c2ccc(Cl)cc2)C=C1c1ccccc1 (stereo not drawn)
inactive: RPMI-8226 leukemia 99.5% | OVCAR-8 ovarian 97% | OVCAR-5 ovarian 124% | OVCAR-4 ovarian 91.5% | SK-OV-3 ovarian 97% | IGROV1 ovarian 95.3% | OVCAR-3 ovarian 103% | HS 578T breast 123% | NCI/ADR-RES ovarian 115% | T-47D breast 94% | BT-549 breast 102% | MDA-MB-435 melanoma 103% | SW-620 colon 110% | MCF7 breast 89.6% | HCT-116 colon 104% | HCC-2998 colon 97.5% | KM12 colon 96.3%

Cc1ccc(C(=O)Nc2cccc(F)c2)cc1NC(=O)C1(c2ncnc3[nH]ccc23)CC1
inactive: RPMI-8226 leukemia 83.2% | OVCAR-8 ovarian 89.7% | OVCAR-5 ovarian 83.6% | OVCAR-4 ovarian 101% | SK-OV-3 ovarian 91.1% | IGROV1 ovarian 90.3% | OVCAR-3 ovarian 103% | HS 578T breast 74% | NCI/ADR-RES ovarian 92% | T-47D breast 74.1% | BT-549 breast 93.4% | MDA-MB-435 melanoma 74% | SW-620 colon 67% | MCF7 breast 87.1% | HCT-116 colon 44.5% | HCC-2998 colon 60.5% | KM12 colon 82.7%

CCCCCCCNc1nc(C=O)ncc1-c1ccc(C(F)(F)F)cc1
inactive: RPMI-8226 leukemia 84% | OVCAR-8 ovarian 102% | OVCAR-5 ovarian 103% | OVCAR-4 ovarian 110% | SK-OV-3 ovarian 96.5% | IGROV1 ovarian 89.8% | OVCAR-3 ovarian 97.6% | HS 578T breast 107% | NCI/ADR-RES ovarian 90.1% | T-47D breast 81.6% | BT-549 breast 99.7% | MDA-MB-435 melanoma 100% | SW-620 colon 98% | MCF7 breast 83.5% | HCT-116 colon 98.3% | HCC-2998 colon 104% | KM12 colon 91.2%

COc1cc(-c2nc(-c3nnc(-c4ccccc4Cl)o3)c3ccccn23)cc(OC)c1OC
inactive: RPMI-8226 leukemia 50.2% | OVCAR-8 ovarian 47.8% | OVCAR-5 ovarian 92.5% | OVCAR-4 ovarian 77.4% | SK-OV-3 ovarian 84.5% | IGROV1 ovarian 111% | OVCAR-3 ovarian 86.4% | HS 578T breast 83.1% | NCI/ADR-RES ovarian 66.4% | T-47D breast 61.4% | BT-549 breast 89.5% | MDA-MB-435 melanoma 100% | SW-620 colon 104% | MCF7 breast 81.9% | HCT-116 colon 97% | HCC-2998 colon 94.7% | KM12 colon 80.5%

O=C1Nc2ccccc2C1=NC1CCCCC1
inactive: RPMI-8226 leukemia 103% | OVCAR-8 ovarian 98.1% | OVCAR-5 ovarian 106% | OVCAR-4 ovarian 96.3% | SK-OV-3 ovarian 95.4% | IGROV1 ovarian 88.5% | OVCAR-3 ovarian 103% | HS 578T breast 116% | NCI/ADR-RES ovarian 103% | T-47D breast 83.1% | BT-549 breast 96.1% | MDA-MB-435 melanoma 106% | SW-620 colon 105% | MCF7 breast 98% | HCT-116 colon 105% | HCC-2998 colon 107% | KM12 colon 95.9%

COc1ccc2c(c1)O/C(=C\c1ncc([N+](=O)[O-])n1C)C2=O
inactive: T-47D breast 76.5%
active: RPMI-8226 leukemia -1.22% | OVCAR-8 ovarian -20.8% | OVCAR-5 ovarian -14.7% | OVCAR-4 ovarian -11.6% | SK-OV-3 ovarian -15.9% | IGROV1 ovarian -25% | OVCAR-3 ovarian -24.8% | HS 578T breast -21.1% | NCI/ADR-RES ovarian 1.07% | BT-549 breast -36.8% | MDA-MB-435 melanoma -78.1% | SW-620 colon -20.8% | MCF7 breast 1.94% | HCT-116 colon 0.959% | HCC-2998 colon -58.8% | KM12 colon -37.7%

CC1(C)OC2=C(CC1Br)C(=O)C(=O)c1ccccc12 (stereo not drawn)
active: RPMI-8226 leukemia -28.1% | OVCAR-8 ovarian -46.4% | OVCAR-5 ovarian -80.5% | OVCAR-4 ovarian -99.4% | IGROV1 ovarian -80.2% | OVCAR-3 ovarian -96.5% | HS 578T breast 8.65% | NCI/ADR-RES ovarian -44.7% | T-47D breast -45.4% | BT-549 breast -99.2% | MDA-MB-435 melanoma -87.4% | SW-620 colon -81.5% | MCF7 breast -66.3% | HCT-116 colon -57% | HCC-2998 colon -19.7% | KM12 colon -93%
inactive: SK-OV-3 ovarian 77.8%

N#Cc1ncc(-c2cc(F)c(F)c(F)c2)c(NC2CCCCCC2)n1
inactive: RPMI-8226 leukemia 81.1% | OVCAR-8 ovarian 96.2% | OVCAR-5 ovarian 104% | OVCAR-4 ovarian 77.8% | SK-OV-3 ovarian 88.3% | IGROV1 ovarian 93.5% | OVCAR-3 ovarian 100% | HS 578T breast 73.3% | NCI/ADR-RES ovarian 95.3% | T-47D breast 72.6% | BT-549 breast 100% | MDA-MB-435 melanoma 95.5% | SW-620 colon 92.8% | MCF7 breast 79.1% | HCT-116 colon 84.4% | HCC-2998 colon 91.9% | KM12 colon 78.7%

Clc1ccc2c(NCCCNc3nccc(Nc4ccc(Br)cc4)n3)ccnc2c1
active: RPMI-8226 leukemia -59.9% | OVCAR-8 ovarian -65.2% | OVCAR-4 ovarian -9.2% | SK-OV-3 ovarian -44.1% | OVCAR-3 ovarian -22.8% | HS 578T breast -56% | NCI/ADR-RES ovarian 0.467% | T-47D breast -56.2% | BT-549 breast 4.45% | MDA-MB-435 melanoma -88.3% | SW-620 colon -74.4% | MCF7 breast -98.8% | HCT-116 colon -97.5% | HCC-2998 colon -91.4% | KM12 colon -48.6%
inactive: OVCAR-5 ovarian 15.3% | IGROV1 ovarian 24.2%
